In PubChem BioAssay (NCI):
This is part of a sample that, as a whole, favours compounds with a hit. Of some 83,000 tested, about 20% had one in any assay.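 Growth was measured after 48 h exposure to one concentration of compound in 96-well plates. Values under 10 count as active.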 A number with no mark means an inactive call. Activity calls are given as the source filed them.

Assays:
Test in all cases: NCI-60 one-dose screen, 48 h (100 = growth as untreated, 0 = no growth, -100 = all killed)
Details in all cases: 10 µM unless noted
[1] = tested on: T-47D breast
[2] = tested on: BT-549 breast
[3] = tested on: MDA-MB-435 melanoma
[4] = tested on: SW-620 colon
[5] = tested on: MCF7 breast
[6] = tested on: HCT-116 colon
[7] = tested on: HCC-2998 colon
[8] = tested on: KM12 colon

SMILES	growth [1]	growth [2]	growth [3]	growth [4]	growth [5]	growth [6]	growth [7]	growth [8]
COc1ccc(/C=C2\N=C(c3ccccc3)N(c3cc(OC)c(OC)cc3C(=O)N3N=C(C)CC3=O)C2=O)cc1	71.2%	90.1%	93.4%	108%	89.7%	89.6%	113%	91.1%
Cn1c(=O)c2c(ncn2CCC(=O)Nc2ccc(F)cc2)n(C)c1=O	94.1%	90.3%	110%	106%	100%	87.7%	115%	103%
CC(=O)OC[C@]12CC[C@@H](/C(C)=N/O)[C@@H]1[C@H]1CC[C@@H]3[C@@]4(C)CCCNC(C)(C)[C@@H]4CC[C@@]3(C)[C@]1(C)CC2	47.7%	66.2%	81.8%	80.3%	57.4%	46.5%	95.2%	76.4%
COc1cnc2c(c1)C(=O)c1c-2n(CCCN2CCN(CCO)CC2)c(=O)c2cc([N+](=O)[O-])ccc12	64.4%	65.6%	40.8%	-48.8% (active)	-6.37% (active)	-87.6% (active)	80%	32.4%
CCCCn1c(-c2ccc(O)cc2)cn2c3c(=O)[nH]c(=O)n(C)c3nc12	64.6%	76.5%	-13.1% (active)	36.6%	41.7%	45.4%	72.3%	59.9%
CCOC(=O)C/C(=C\c1ccccc1)C(C)=O	68.1%	98.4%	109%	103%	101%	88.7%	107%	101%
O=C(/C=C/c1cccc(O)c1)c1ccccc1O	91.2%	85.2%	76%	86.3%	63.5%	78.1%	98%	72.5%
CC1(C)C=CC[C@]2(C)[C@H]3CC[C@@H]4[C@H]5[C@H](C(=O)/C=C/c6cccnc6)CC[C@]5(CO)CC[C@@]4(C)[C@]3(C)CC[C@@H]12	-74.5% (active)	-81% (active)	-57.1% (active)	-59% (active)	-21.8% (active)	-88.6% (active)	-66.8% (active)	-80.7% (active)
C=C(C)[C@@H]1CC[C@]2(C(=O)N3CCN(CC)CC3)CC[C@]3(C)[C@H](CC[C@@H]4[C@@](C)(CCC(=O)N5CCN(CC)CC5)[C@H](C(=C)C)CC[C@]43C)[C@@H]12	59.7%	78.7%	70.2%	49.9%	46.5%	24.9%	75.7%	54.2%
COC(=O)c1cc(=O)nc(N/N=C/c2ccc(C)cc2)s1	105%	99.6%	115%	106%	89.9%	105%	106%	110%
Fc1ccc2c(c1)c(-c1nc(-c3c[nH]c4ncccc34)cs1)cn2CCCN1CCCCC1	67.5%	88.8%	-20% (active)	-34.9% (active)	21.6%	45.3%	98.8%	68.3%
CC1(C)C(=O)CC[C@]2(C)[C@H]3C(=O)C=C4[C@@H]5C[C@@](C)(C(=O)NCCNCCN)CC[C@]5(C)CC[C@@]4(C)[C@]3(C)CC[C@@H]12	82%	91.7%	101%	102%	90.6%	83.2%	101%	98.7%
C=C(C)[C@@H]1CC[C@]2(C(=O)N3CCN(C)CC3)CC[C@]3(C)[C@H](CC[C@@H]4[C@@]5(C)C/C(=C/c6ccc(C(F)(F)F)cc6)C(=O)C(C)(C)[C@@H]5CC[C@]43C)[C@@H]12	79.9%	102%	97.2%	99.5%	87.5%	89.8%	107%	97%
COC(=O)[C@]12CC[C@@H](C)[C@H](C)[C@@H]1C1=CC[C@@H]3[C@@]4(C)C[C@@H](OC(C)=O)[C@H](O)[C@@](C)(CO)[C@@H]4[C@H](O)C[C@@]3(C)[C@]1(C)CC2	-66.9% (active)	-81.5% (active)	-96.4% (active)	-67.8% (active)	-73.5% (active)	-65.4% (active)	-87.8% (active)	-84.2% (active)
CCN1CCN(C(=O)[C@]23CCC(C)(C)C[C@@H]2C2=CC[C@@H]4[C@@]5(C)C/C(=C/c6ccncc6)C(=O)C(C)(C)[C@@H]5CC[C@@]4(C)[C@]2(C)CC3)CC1	-2.08% (active)	-5.92% (active)	-29.9% (active)	-54.1% (active)	-53.6% (active)	-92.4% (active)	-68.8% (active)	-39.9% (active)
O=S(=O)(NCCNc1cc(-c2cn(-c3ccccc3)nc2-c2cccc(O)c2)ccn1)c1ccc(F)cc1	7.88% (active)	32.2%	2.49% (active)	18.8%	10.7%	23.9%	-34.9% (active)	11.3%
Cc1ccncc1C(=O)O	107%	99.8%	101%	97.3%	101%	107%	116%	98.6%
COc1cc(-c2nc(-c3ccccc3)c(-c3ccccc3)[nH]2)cc(OC)c1O	6.06% (active)	11.5%	-23.2% (active)	-37.2% (active)	-85.8% (active)	-2.7% (active)	-55.2% (active)	-52.9% (active)
C#Cc1cc2c(N)c(C(=O)c3cc(OC)c(OC)c(OC)c3)[nH]c2cc1OC	25.7%	57.4%	-15.8% (active)	18.4%	19.7%	29.9%	64.3%	31.5%
COc1cc(/C=C2\C(=O)N(CC(O)COc3cc(O)c4c(=O)cc(-c5ccccc5)oc4c3)c3ccccc32)cc(OC)c1O (configuration not stated)	58.2%	96.7%	54.7%	89.9%	32.8%	78.4%	99.7%	82%
Clc1ccc2[nH]cc(-c3nc(-c4c[nH]c5ncccc45)cs3)c2c1	47.8%	59.3%	49.4%	18.1%	35%	23.7%	69.3%	23.3%
Cn1cc(-c2nc(-c3cn(C)c4ncccc34)cs2)c2cc(F)ccc21	48.1%	49%	-15.1% (active)	26.9%	20%	18.6%	53%	22.2%
c1csc(-c2nc(-c3cc4ccccc4c(N4CCOCC4)n3)cs2)c1	71.2%	103%	38%	97.2%	80.5%	100%	103%	99.7%
O=C(O)c1cccc2c1-c1ccc(Cl)cc1C2	97.9%	113%	106%	111%	104%	107%	106%	108%
COc1cc2c(cc1OC)C(=O)/C(=C/c1cc(-c3ccc4c(c3)OCO4)n[nH]1)C2	-4.12% (active)	-47.8% (active)	17.3%	-84.9% (active)	0.343% (active)	-61% (active)	89.3%	-82.3% (active)
COc1cnc2c(c1)C(=O)c1c-2n(CCCNC2=NCCS2)c(=O)c2cc([N+](=O)[O-])ccc12	14.4%	35%	-92.7% (active)	-59% (active)	-51.3% (active)	-66.4% (active)	-61.2% (active)	-43.9% (active)
COc1ccc(C2NC(=O)Nc3ccccc32)c(OC)c1 (configuration not stated)	91.4%	109%	101%	114%	84.6%	104%	92.7%	110%
Cc1cc(N2CCCCC2)nc(N(CCNc2ccnc3cc(Cl)ccc23)Cc2ccco2)n1	-29.3% (active)	42.4%	32.8%	21.9%	10.7%	2.13% (active)	92.6%	31.9%
COc1cccc(-c2nn(-c3ccccc3)cc2-c2ccnc(NCCCO)c2)c1	26.7%	55.2%	-15.5% (active)	21.3%	29.5%	22.9%	65.5%	34.1%
